Bioassay records (PubChem BioAssay)
Compounds with a hit are over-represented: about 14% of the library has one in this group of screens.
Marburg entry inh – qHTS for inhibitors of binding or entry into cells for Marburg Virus; Potency, µM (highest dose often 37.8 µM), inactives show at the highest dose activity change, negative = inhibition, actives largely listed as inhibitors; Marburg virus pseudotyped entry inhibition, cell reporter; 300,000 tested, 1.8% active; calls by dose curve; tested in HEK293 cells; also: potency is read from the fitted curve at half-maximal effect
LASV entry inh – qHTS for Inhibitors of binding or entry into cells for Lassa Virus; Lassa virus pseudotype entry inhibition, cell reporter; Potency, µM (highest dose often 37.9 µM), inactives show at the top dose activity change, negative = inhibition, hits mostly inhibitors; 300,000 tested, 1.2% active; calls by dose curve; tested in HEK293 cells; also: potency is read from the fitted curve at half-maximal effect; nearly all actives have a fitted effect of over 50% in size
HCMV inh – qHTS Assay for inhibitors of the human cytomegalovirus (HCMV); HFF cells, HCMV-luciferase reporter, 72 h; stronger effect = lower value; 410,000 tested, 4.5% active; activity change, negative = inhibition, % at 57.5 µM; in the data active = activity change below about -60%; inconclusive = no clear call, values can overlap the other calls; inactive = above about -39%
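Inhibition of viral replication was scored as loss of reporter luminescence in HFFs infected with HCMV-luciferase (MOI 1 PFU/cell) for 72 h; compounds tested at 2 doses, normalized to buffer and Salinomycin controls.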
HCV inh – qHTS Assay for Inhibitors of Hepatitis C Virus (HCV). Huh7.5.1 HCVcc-Cre infection, luciferase reporter, 44 h. Potency, µM (doses to about 41.8 µM), inactives show at the highest dose activity change, negative = inhibition, usual class: inhibitors. 340,000 tested, 3.4% active; also: potency is read from the fitted curve at half-maximal effect
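A cell-based infection assay in which seeded cells (1,000 per well) receive test compound after 4 h, are inoculated with HCVcc-Cre at approximately 0.5 moi, and are incubated 44 h before luminescence detection.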
Pf growth 96h – Primary qHTS for delayed death inhibitors of the malarial parasite plastid, 96 hour incubation. 320,000 tested, 6.9% active. Potency, µM (titrated, usually from 28.7 µM), for inactives: at the top dose activity change, negative = inhibition, actives largely listed as inhibitors. P. falciparum luciferase reporter growth, 96 h. AID 504834, 2011; also: potency is read from the fitted curve at half-maximal effect
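Parasite growth measured via integrated firefly luciferase reporter in P. falciparum. Infected erythrocytes at 2% hematocrit, 0.05% parasitemia final were treated 96 hours at 37 C under 5% CO2, and luminescence was read.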
Pf growth 48h – Primary qHTS for delayed death inhibitors of the malarial parasite plastid, 48 hour incubation; P. falciparum luciferase growth in erythrocytes, 48 h; Potency, µM (highest dose often 28.7 µM), for inactives: top-dose activity change, negative = inhibition, hits mostly inhibitors; 310,000 tested, 5.9% active; AID 504832, 2011; also: potency is read from the fitted curve at half-maximal effect
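Cell-based growth assay: transgenic P. falciparum expressing firefly luciferase, cultured in red cells within RPMI 1640 containing 0.5% w/v Albumax, 24 mM bicarbonate and gentamycin. A drop in luciferase activity indicates inhibition.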
Numbers without * were called inactive; ? = inconclusive; . = no result given; + = active, no number; ! = not confirmed by another sample; [ ] = dose if it differs, or a comment. Unless noted, calls follow the shape of the dose curve; as a rule, active = well fitted inhibition curve with a large enough effect; inconclusive = small, poorly fitted or top-dose-only effect, or another doubt; inactive = no such curve, though single readings can be large or run the other way. % is scaled to controls: 0 for no effect and ±100 for the full control effect.

SMILES | Marburg entry inh | LASV entry inh | HCMV inh | HCV inh | Pf growth 96h | Pf growth 48h
COc1ccc(NC(C)C(=O)Nc2ccc(C#N)cc2)cc1Cl (stereo not drawn) | 19.6% | -4.3% | -1.9 | 0.7% | 2.33µM* | .
COc1cccc(C(=O)Nc2ccccc2C(=O)N2CCCC2)c1 | -8.0%[46.1 µM] | -2.8% | 13.5 | -2.6% | -24.6% | .
CC1(C(=O)NS(=O)(=O)c2cccs2)CCN1C(=O)C1(c2ccccc2)CCCC1 (stereo not drawn) | . | . | -6.5 | . | . | .
Nc1ccc2[nH]ncc2c1 | 15.0% | -5.9% | -61.3* | -11.3%[8.37 µM] | ? | -23.0%
CCc1ccc(NC(=O)N2CCCCCC2)cc1 | . | . | 89.0 | 6.2% | 51.3% | 106.3%
CCOC(=O)CSC1=C(C#N)[C@H](c2ccc(C)cc2)[C@H](C(=O)OC)C(=O)N1 | -15.2%[46.1 µM] | . | . | . | . | .
Cc1cc2nc(-c3ccccc3Br)n(/C=C(\c3ccccc3)n3c(=O)[nH]c4ccccc43)c2cc1C | . | . | 42.5 | . | . | .
O=C(NCc1ccc(F)c(F)c1)c1cnc(N2CCN(Cc3ccccc3)C2=O)s1 | . | . | -32.1 | . | . | .
CN(C)c1ncnc2c1ncn2[C@H]1CN(Cc2ccco2)C[C@@H](CO)O1 | . | . | 13.4 | . | . | .
CCc1nnc(NC(=O)Cc2ccc(OC)c(OC)c2)s1 | . | . | -19.6 | 14.7% | -4.1% | -15.4%
CCOC(=O)C1(CC2CC2)CCN(Cc2ccc(C(=O)OC)cc2)CC1 | . | . | -26.4 | 3.5% | -18.8% | 9.28µM*
COc1ccccc1NC(=O)C(=O)NCCC1CCCCN1S(=O)(=O)c1cccs1 (stereo not drawn) | ? | -13.2% | 3.0 | ? | ? | ?
O=C1CCN(CCc2ccccc2)CCN1[C@H](CSc1ccccc1)Cc1ccccc1 | . | . | 13.5 | -19.9% | ? | ?
COc1ccc(CCNC(=O)C2COc3ccccc3C2)cc1OC (stereo not drawn) | . | -6.8%[46.1 µM] | 14.6 | . | . | .
CCOC1(c2ccccc2)CC1C(=O)N/N=C/c1cccc([N+](=O)[O-])c1 (stereo not drawn) | . | . | -37.6 | 11.2µM* | ? | ?
CNS(=O)(=O)c1cn(CC(=O)Nc2ccc(OC)cc2OC)cc1S(=O)(=O)NC | . | 16.8%[46.1 µM] | 0.0 | . | . | .
COc1cc(CNCCc2ccccc2)ccc1OCC(=O)NC(C)(C)C | 11.2µM* | -10.3% | -19.9 | -23.5% | 28.9% | 4.8%
Cc1ccc(Nc2nc3nonc3[nH]c2=O)cc1Cl | ? | ? | -20.0 | -3.2% | 0.0% | ?
N#CC1=C(N)NC(SCC(=O)Nc2ccccc2)=C(C#N)C12CCCC2 | -20.6% | 9.2% | -21.3 | -17.2% | 22.7% | 1.65µM*
CC(=O)n1cc(N(C(=O)CCl)c2ccc(C)cc2)c2ccccc21 | 7.08µM* | ? | -97.4* | 1.58µM* | ? | ?
O=C(CN(C(=O)c1ccccc1Cl)C1CCCCC1)Nc1ccc(Cl)c([N+](=O)[O-])c1 | ? | ? | -11.0 | ? | 30.6% | 13.1µM*
CSc1n[nH]c(-c2cccs2)n1 | . | . | 18.8 | . | . | .
CCOc1ccc(C(=O)OCC(=O)N(Cc2ccccc2)Cc2ccccc2)cc1OC | 11.8% | ? | -7.7 | -17.7% | ? | 11.7µM*
CCOc1ccc(NC(=O)CSc2nc3ccsc3c(=O)n2CCCCCC(=O)O)cc1 | . | -24.0%[46.1 µM] | +! | . | . | .
CCOc1cc(C(=O)NC)cc(Br)c1OC | ? | 18.2%[46.1 µM] | 9.3 | -7.8% | -24.5% | 11.0%
SMILES | Marburg entry inh | LASV entry inh | HCMV inh | HCV inh | Pf growth 96h | Pf growth 48h
CC1=C/C(=N\OS(=O)(=O)c2ccccc2)C(C)=CC1=O | ? | ? | -99.6* | ? | 4.15µM* | .
Cc1ccc(C(c2nnnn2C2CCCCC2)N2CCN3CCCC3C2)cc1 (stereo not drawn) | ? | -0.7% | -12.7 | -26.0% | ? | ?
CC(NC(=O)CN1C(=O)COc2ccc(Cl)cc21)c1ccccc1 (stereo not drawn) | -7.8%[46.1 µM] | -13.9%[46.1 µM] | -25.8 | . | . | .
CC1CCN(c2ccc(NC(=O)c3cccnc3Cl)cc2)CC1 | . | . | -33.0 | -17.4% | 10.4µM* | 21.4%
CCN(CC)C(=O)CNC(=O)c1nn(-c2ccc(OC)c(Cl)c2)c(=O)c2ccccc12 | ? | 2.8% | -28.4 | -10.9% | -21.0% | 4.15µM*
CCCCCc1c(-c2ccc(F)cc2)ncn1CCc1ccccc1OC | . | . | -28.3 | . | . | .
CN(Cc1ccccc1)C(=O)c1csc(COCCO)n1 | . | . | 6.8 | . | . | .
Cc1ccc(-c2nnc(Cc3ccc(Cl)cc3)o2)cc1 | . | . | 34.0 | -20.5% | -6.0% | .
CSc1ccc(Cl)c(C(=O)Nc2ccc(Cl)cn2)c1 | ? | -10.8%[46.1 µM] | ? | -19.1% | 7.38µM* | 11.4%
Clc1ccc(OCCN2CCN(c3ncnc4sccc34)CC2)cc1 | ? | ? | ? | 0.316µM* | ? | 95.2%
CCc1ccc(CNc2ccc(N3CCN(C(C)=O)CC3)cc2)cc1 | -23.9% | ? | -79.8* | ? | -1.2% | -20.4%
Cc1ccccc1C(=O)N1CCC(C(=O)N2CCN(Cc3ccc4c(c3)OCO4)CC2)CC1 | -16.1% | 11.1% | -101.7* | -9.8% | . | .
CCOC(=O)C(=CNc1cc(C(F)(F)F)ccc1N1CCOCC1)C(=O)OCC | . | . | -17.0 | ? | ? | 4.15µM*
O=C(C1CCN(S(=O)(=O)c2ccccc2F)CC1)N1CCN(Cc2ccc3c(c2)OCO3)CC1 | . | . | -33.1 | 12.6µM* | ? | ?
COc1cc2c3c(c1)-c1c(sn(-c4cc(OC)ccc4OC)c1=S)C(C)(C)N3C(=O)C2=O | 20.3% | 4.5% | -8.8 | 14.3% | -20.9% | 7.7%
Cc1nc2cc(-c3ccccc3)nn2c(C)c1CCC(=O)NCc1ccco1 | . | . | 16.2 | -16.2% | ? | .
COc1ccccc1C1NC(=O)NC(C)=C1C(=O)Nc1cccc(C)c1C (stereo not drawn) | . | . | -1.7 | 13.4% | 32.6% | .
CCCN(C(=O)c1cccs1)c1c(N)n(Cc2ccccc2)c(=O)[nH]c1=O | . | . | 1.8 | -2.7% | ? | -0.1%
O=C(Nc1ccccc1Cl)Nc1ccnn1C1CCN(C(=O)C2CCOC2)CC1 (stereo not drawn) | . | . | -28.3 | . | . | .
Brc1ccc(-c2csc(/N=C/N3CCOCC3)n2)cc1 | ? | ? | 5.2 | ? | 66.3% | 75.4%
CC1(C)CC(NC(=O)c2cccc(S(=O)(=O)Nc3cccc(Cl)c3)c2)CC(C)(C)N1 | . | . | -25.8 | 6.4% | 4.65µM* | 13.1µM*
COc1cccc(/C=N/NC(=O)CNC(=O)COc2cccc(C)c2)c1O | . | . | 1.4 | ? | 46.0% | 2.94µM*
